Structures are written as SMILES. Values without a mark were called inactive.

The test relates to Caenorhabditis elegans dauer (daf-2(e1370)). In words: proportion of mobile C. elegans dauer larvae relative to DMSO control (fraction of DMSO control); higher = more viable, less nematicidal, active = 0.63 or less; extreme values may be limits of the assay. The conditions noted are these: 60 µM; 5 days; temperature: 20 °C. As for the experimental part: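 DODA library (846 commercial 1,3,4- and 1,2,4-oxadiazole compounds plus commercial nematicide controls) screened at a single dose of 60 µM (0.6% DMSO) in 96-well plates, two biological replicates. Read-outs: C. elegans N2 L1 survival/reproduction score at day 6, 20 °C (0: 0-10 worms, 1: 11-20, 2: 21-50, 3: >50, 4: overgrown/starved). C. elegans daf-2 dauer, D. dipsaci and M. hapla J2 mobility at day 5, 20 °C, and P. penetrans mobility at day 5, 20 °C, each relative to DMSO controls. M. hapla egg hatching at day 12, 25 °C, relative to the mean of 8 DMSO wells on the same plate.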
Consider `CC(C)NC(=O)N1CC(=O)N(c2cc(Cl)cc(Cl)c2)C1=O` [iprodione], for which the “proportion of mobile C. elegans dauer larvae” value (from here on “proportion”) is 1.

Take `CC[C@H](C)[C@H]1O[C@]2(C=C[C@@H]1C)C[C@@H]1C[C@@H](C/C=C(\C)[C@@H](O[C@H]3C[C@H](OC)[C@@H](O[C@H]4C[C@H](OC)[C@@H](O)[C@H](C)O4)[C@H](C)O3)[C@@H](C)/C=C/C=C3\CO[C@@H]4[C@H](O)C(C)=C[C@@H](C(=O)O1)[C@]34O)O2.CO[C@H]1C[C@H](O[C@H]2[C@H](C)O[C@@H](O[C@@H]3/C(C)=C/C[C@@H]4C[C@@H](C[C@]5(C=C[C@H](C)[C@@H](C(C)C)O5)O4)OC(=O)[C@@H]4C=C(C)[C@@H](O)[C@H]5OC/C(=C\C=C\[C@@H]3C)[C@]54O)C[C@@H]2OC)O[C@@H](C)[C@@H]1O` [abamectin]: the “proportion” value is 0.242 (active).

As to `CNC(=O)O/N=C(\SC)C(=O)N(C)C` [oxamyl], the “proportion” value is 1.

As for `O=C(NCCc1ncc(C(F)(F)F)cc1Cl)c1ccccc1C(F)(F)F` [fluopyram], the “proportion” value is 0 (active).

The values above are taken from the supplement of paper PMC11219838.
